Results on seven compounds are retold here after PubChem BioAssay (Tox21).

Values without a mark were called inactive. Inconclusive results are not listed. Active and inactive are the calls of the source. Unless noted, the call rests on the fitted dose curve; in most records, active means well fitted curve in the direction sought with a large enough effect in the repeat runs; inconclusive means weak or mixed curves; inactive means no such curve, though single readings can be large; an effect the other way counts as inactive or inconclusive.

Assay [1] in a line: A CellTox Green Cytotoxicity Assay to monitor cytotoxicity in HepG2 cells - 0 hour (AID 1224882). Further: nearly all actives have a fitted effect of over 35% in size. The procedure, abridged:
(§1)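 Cytotoxicity was tracked as dead-cell DNA fluorescence in HepG2 cells treated with test compounds at 37 C; each time-point value comes from one kinetic series spanning 0, 8, 16, 24, 32 and 40 h.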

The nature of assay [2]: A CellTox Green Cytotoxicity Assay to monitor cytotoxicity in HEK293 cells - 8 hour (AID 1224884). Further: nearly all actives have a fitted effect of over 35% in size. An outline of the steps: (§2)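 Real-time, in one plate: 600 HEK293 cells/well with dead-cell DNA dye, pinned compound after 5 h, 37 C incubation over 40 h; viable cells give no appreciable fluorescence.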
Assay [3] is described as follows: qHTS RealTime-Glo MT Cell Viability Assay in HepG2 cells - 16 hour (AID 1224885). Further: nearly all actives have a fitted effect of over 50% in size. An outline of the steps:
(§3)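 Cells + NanoLuc/prosubstrate dispensed (600 cells/well) → 5 h at 37 C/5% CO2 → compounds in DMSO transferred → 40 h incubation at 37 C, luminescence read at 0, 8, 16, 24, 32, 40 h.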

Assay [4] can be described thus: qHTS RealTime-Glo MT Cell Viability Assay in HEK293 cells - 8 hour (AID 1224887). Further: top concentration of the series differs between compounds; nearly all actives have a fitted effect of over 50% in size. An outline of the steps:
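Kinetic, non-lysing viability readout. Seed HEK293 (600/well) with reagent, incubate 5 h at 37 C/5% CO2, pin 23 nL compound in DMSO, incubate at 37 C, read luminescence at 0, 8, 16, 24, 32, 40 h.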

Assay [5] is described as follows: A CellTox Green Cytotoxicity Assay to monitor cytotoxicity in HEK293 cells - 16 hour (AID 1224888). Further: nearly all actives have a fitted effect of over 35% in size. An outline of the steps:
as §2

The nature of assay [6]: qHTS RealTime-Glo MT Cell Viability Assay in HepG2 cells - 0 hour (AID 1224889). Further: nearly all actives have a fitted effect of over 50% in size. An outline of the steps:
as §3

Assay [7] can be described thus: A CellTox Green Cytotoxicity Assay to monitor cytotoxicity in HepG2 cells - 8 hour (AID 1224890). Further: nearly all actives have a fitted effect of over 45% in size. The procedure, abridged:
as §1

A short description of assay [8]: qHTS assay to identify small molecule antagonists of the estrogen receptor alpha (ER-alpha) signaling pathway using the BG1 cell line in the presence of 0.1 nM 17-beta-estradiol - cell viability counter screen (AID 1259241). Further: nearly all actives have a fitted effect of over 40% in size. An outline of the steps:
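VM7Luc4E2 cells (endogenous full-length ER-alpha, 4xERE-luciferase), cultured 5 days in charcoal-stripped serum, exposed to compounds with 0.1 nM 17beta-estradiol (final) for 22 hr at 37C. Viability read in same wells as live-cell protease fluorescence after 30 min.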

A short description of assay [9]: qHTS assay to identify small molecule antagonists of the androgen receptor (AR) signaling pathway using the MDA cell line in the presence of 0.5 nM R1881 - cell viability counter screen (AID 1259242). Further: nearly all actives have a fitted effect of over 45% in size. An outline of the steps: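 Cells seeded at 3,000/well and allowed 5 hr at 37C, 0% CO2 before compound transfer and R1881 (0.5 nM final) addition; 16 hr later, live-cell protease fluorescence indicated cytotoxicity.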

Assay [10] is described as follows: qHTS assay to identify small molecule HDAC inhibitors (AID 1259364).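 Further: wild-type HCT-116 cells with endogenous class I/II HDAC activity; top concentration of the series differs between compounds; nearly all actives have a fitted effect of over 45% in size.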 The procedure, abridged: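 HCT-116 wt cells, 1,500/well, overnight attach. Compounds (DMSO) 2 h, 37 °C. HDAC-Glo I/II, 30 min RT. Luminescence.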
Assay [11] can be described thus: qHTS assay to identify small molecule HDAC inhibitors - cell viability counter screen (AID 1259365). Further: series mostly up to about 92 µM; nearly all actives have a fitted effect of over 50% in size. The procedure, abridged: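 Wild-type HCT-116 cells, 1,500/well, cultured overnight, then compound-treated 2 h at 37 C. Viability measured as ATP luminescence with CellTiter-Glo after 30 min at room temperature.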
The nature of assay [12]: qHTS assay to identify small molecule agonists of the sonic hedgehog signaling (Shh) pathway - cell viability counter screen (AID 1259366). Further: nearly all actives have a fitted effect of over 50% in size. An outline of the steps:
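NIH/3T3-derived Gli1-Luc reporter cells, 2,000 per well, received compound after 4 h and were treated about 23 h at 37C. Viability measured in the same wells by CellTiter-Fluor fluorescence after 1 h.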

Assay [13] in a line: qHTS assay to identify small molecule antagonists of the sonic hedgehog signaling (Shh) pathway - cell viability counter screen (AID 1259367). Further: nearly all actives have a fitted effect of over 55% in size. The procedure, abridged: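 Fluorescence read-out (CellTiter-Fluor, 1 hr at 37C) taken after 23 hr compound treatment of 3T3 Gli1-Luc cells stimulated with conditioned medium. Cells were seeded at 2,000 per well and pre-incubated 4 hr.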

The nature of assay [14]: qHTS assay to identify small molecule agonists of the sonic hedgehog signaling (Shh) pathway (AID 1259368; calls by dose curve;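 further: NIH/3T3-derived 3T3Gli1-Luc cells carrying a stable Gli1-driven firefly luciferase reporter; series mostly up to about 92 µM; nearly all actives have a fitted effect of over 15% in size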). The procedure, abridged: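 Following a 24 hr incubation with DMSO-dissolved compounds at 37 C, 5% CO2, Gli1-Luc NIH/3T3-derived cells received luciferase reagent for 30 min at room temperature prior to luminescence measurement.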
The nature of assay [15]: qHTS assay to identify small molecule antagonists of the sonic hedgehog signaling (Shh) pathway (AID 1259369; calls by dose curve; further: nearly all actives have a fitted effect of over 45% in size; further: potency means the concentration at half of the fitted maximal effect). An outline of the steps: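 Read-out is luminescence from a firefly luciferase gene controlled by the Gli1 response element, in 3T3Gli1-Luc cells pre-incubated 4hr then exposed to compounds and conditioned medium for 24hr.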
Assay [16] in a line: A CellTox Green Cytotoxicity Assay to monitor cytotoxicity in HepG2 cells - 32 hour (AID 1224883). Further: nearly all actives have a fitted effect of over 50% in size. An outline of the steps: as §1
A short description of assay [17]: qHTS RealTime-Glo MT Cell Viability Assay in HEK293 cells - 24 hour (AID 1224886). The procedure, abridged: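 Tox21 10K qHTS, HEK293, 600 cells/well, RealTime-Glo reagent co-dispensed with cells; 5 h preincubation, compound by pintool, 37 C, luminescence at 0–40 h.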
The target of assay [18] is Estrogen receptor (Homo sapiens) (UniProt P03372). Description: qHTS assay to identify small molecule antagonists of the estrogen receptor alpha (ER-alpha) signaling pathway using the BG1 cell line in the presence of 0.1 nM 17-beta-estradiol (AID 1259244). Further: nearly all actives have a fitted effect of over 50% in size. An outline of the steps:
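Luciferase signal from VM7Luc4E2 ERE-reporter cells, co-dosed with test compound and 0.1 nM final 17beta-estradiol for 22 h, read with ONE-Glo.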

Assay [19] is described as follows: qHTS assay to identify small molecule phospholipidosis (PLD) inducers (AID 1259344; active means well fitted curve in the direction sought with a large enough effect; an effect the other way counts as inactive or inconclusive). An outline of the steps:
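Read-out is LipidTOX Red fluorescence (ex 595/em 615) imaged in HepG2 cells after 24 h compound exposure at 37 C, with Hoechst nuclear counterstain (ex 352/em 461) allowing per-cell normalisation.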
On the % scale 0 is the no-effect control and ±100 the full control effect.

Chain of Estrogen receptor (Homo sapiens) (P03372 whole entry, looked up): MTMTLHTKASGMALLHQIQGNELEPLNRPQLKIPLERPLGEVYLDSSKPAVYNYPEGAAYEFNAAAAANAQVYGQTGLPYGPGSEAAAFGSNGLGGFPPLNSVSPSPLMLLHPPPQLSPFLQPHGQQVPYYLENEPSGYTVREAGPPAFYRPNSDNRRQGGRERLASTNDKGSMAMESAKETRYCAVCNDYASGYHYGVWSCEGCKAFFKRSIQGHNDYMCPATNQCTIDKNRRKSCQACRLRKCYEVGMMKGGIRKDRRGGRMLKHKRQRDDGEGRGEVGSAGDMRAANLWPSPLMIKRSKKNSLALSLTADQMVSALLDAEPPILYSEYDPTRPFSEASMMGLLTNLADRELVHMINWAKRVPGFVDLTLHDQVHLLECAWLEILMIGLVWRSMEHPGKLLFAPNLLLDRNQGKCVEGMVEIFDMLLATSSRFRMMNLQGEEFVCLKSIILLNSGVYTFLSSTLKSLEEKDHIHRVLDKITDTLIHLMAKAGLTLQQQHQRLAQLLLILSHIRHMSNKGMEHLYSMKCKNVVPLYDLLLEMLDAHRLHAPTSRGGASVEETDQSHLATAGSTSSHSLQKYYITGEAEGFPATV

For the compound `Cc1cccc(OCCOc2cccc(C)c2)c1`, the Potency result in [1], in assay [2], in assay [3], in [4], in assay [5] and in [6] was “inactive” in each case. Moreover, the Potency entry in assay [7], in assay [8], in [9], in [10], in [12] and in [13] was “inactive” in each case. Further, the Potency result in assay [15] is “inactive”. In addition, the result in assay [11] and in [14] was inactive.
As for `CCCCCCCCCO`, the Potency result in assay [1], in assay [16], in [17], in assay [4], in assay [5] and in assay [6] was “inactive” in each case. Further, the Potency entry in assay [7], in assay [9], in assay [18], in assay [10], in [12] and in assay [13] was “inactive” each time. The Potency result in assay [15] was “inactive”. Moreover, the call in assay [11] and in assay [14] was inactive.
On to `CCCCCCCCCCCCCCCC(=O)OC/C=C(C)/C=C/C=C(C)/C=C/C1=C(C)CCCC1(C)C`, for which the Potency entry in [1], in [16], in assay [17], in [4], in assay [5] and in [6] was “inactive” in each case. Also, the Potency entry in assay [7], in assay [8], in [9], in assay [10], in assay [12] and in assay [13] was “inactive” each time. In addition, the outcome in [11] and in assay [14] was inactive.
As to `CCCC[C@H]1CN(CC2CCOCC2)C(=O)OC12CCN(C1(C)CCN(C(=O)c3c(C)ncnc3C)CC1)CC2`, the Potency result in assay [1], in assay [3], in [17], in assay [4], in [5] and in assay [7] was “inactive” in each case. In addition, the Potency entry in [8], in assay [9], in assay [10], in [13] and in [15] was “inactive” each time. Further, the outcome in assay [11] and in assay [14] was inactive.
On to `CC(=O)O[C@@H]1C(=O)O[C@@H]2[C@H]1OC(=O)[C@@H]2OC(C)=O`, for which the Potency entry in [1], in [2], in assay [17], in assay [4], in assay [5] and in assay [6] was “inactive” in each case. The Potency entry in assay [7], in assay [8], in [9], in [18], in assay [10] and in [12] was “inactive” throughout. The Potency result in assay [13] and in assay [15] was “inactive” in each case. In addition, in assay [19], the PLD induction was 0.969% [at 7.66 µM]. The result in assay [11] and in assay [14] was inactive.
Consider `CCN(CC)CCNC(C(=O)OCCC(C)C)c1ccccc1` (stereo unspecified), for which the Potency entry in assay [16], in [2], in assay [3], in assay [17], in assay [4] and in [5] was “inactive” in each case. The Potency result in assay [6], in assay [7], in assay [8], in assay [9], in assay [18] and in assay [19] was “inactive” in each case. For the same compound, the Potency entry in assay [10], in assay [12], in assay [13] and in [15] was “inactive” throughout. Further, the result in [11] and in [14] was inactive.
In the case of `Oc1ccc(Sc2ccc(O)cc2)cc1`, the Potency entry in assay [1], in [16], in assay [3], in [5], in [6] and in assay [7] was “inactive” each time. Also, the Potency entry in assay [8], in assay [9], in assay [10], in assay [12] and in assay [13] was “inactive” each time. The compound was classed as inactive in assay [11] and in [14]. The Potency in assay [15] is 20.3 µM (active).
